High-throughput results (PubChem BioAssay)
hgDAF12 agonist – hgDAF-12 agonism, primary luciferase screen; HEK293 GAL4-hgDAF12 UAS-luciferase reporter, agonist luminescence; normalized to butyrate control; activation, % at 6.8 µM; 370,000 compounds, 1.8% hits; AID 687014;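 active = activation above a cutoff set at the mean of all screened compounds plus 3 SD, cut at about 10% in these data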
Rev-erbA mod – modulators of human Rev-erb alpha DNA binding | 370,000 compounds, 0.79% hits | Rev-erbα–FITC-DNA binding, fluorescence polarization, 90 min | P20393 | activity, % at 10 µM;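 active = activity above about 14%, limit read from the data; passing the limit was not always enough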
DAX1 inh-1 – NR0B1 (DAX1) inhibition. 340,000 compounds, 0.99% hits. P51843. inhibition, % at 6.75 µM. AID 504766. HEK293 Gal4-DAX1 luciferase reporter, luminescence;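 active = inhibition above the mean over all tested compounds plus 3 SD, cut at about 4.2% in these data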;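 note: inhibition shows as a rise in luminescence from relieved DAX1 repression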
Target sequence (P51843 207-470 limits assumed): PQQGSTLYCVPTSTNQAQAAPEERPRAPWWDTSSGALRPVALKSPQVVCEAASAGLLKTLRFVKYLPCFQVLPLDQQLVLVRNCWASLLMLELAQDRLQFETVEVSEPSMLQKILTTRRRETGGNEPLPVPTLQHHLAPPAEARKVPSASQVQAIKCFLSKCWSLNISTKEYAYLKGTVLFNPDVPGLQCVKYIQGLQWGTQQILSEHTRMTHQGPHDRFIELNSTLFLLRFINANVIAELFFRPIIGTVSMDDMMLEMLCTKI
DAX1 inh-2 – DAX1 (NR0B1) inhibition, primary screen | HEK293T StAR-luciferase reporter, SF-1/DAX-1 repression relief | inhibition, % at 6.8 µM | 370,000 compounds, 1.1% hits;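 active = inhibition above the mean over all tested compounds plus 3 SD, cut at about 3.6% in these data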;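 note: higher inhibition means more luminescence from relief of DAX-1 repression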
ssDAF12 agonist – activators of S. stercoralis DAF-12 nuclear receptor; 370,000 compounds, 1% hits; AID 652126; HEK293 ssDAF-12/GRIP1 lit1-tk-luc reporter, luminescence; % of 3 µM dafachronic acid response; activation, % at 6.8 µM;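 active = activation above the mean over all tested compounds plus 3 SD, cut at about 0.9% in these data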
hcDAF12 agonist – H. contortus DAF-12 activation, primary screen; HEK293 hcDAF-12 lit1-tk-luc reporter, luminescence; 0% DMSO, 100% Δ7-dafachronic acid; activation, % at 6.8 µM; 370,000 compounds, 1.4% hits; AID 652067;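 active = activation above the mean of all tested compounds plus 3 SD, cut at about 5.5% in these data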
DAX1 inh confirm – NR0B1 (human) inhibition, confirmation; shares compounds with DAX1 inh-2; HEK293T StAR-promoter luciferase reporter, SF-1/DAX-1 repression; inhibition, % at 6.8 µM; 2,400 compounds, 87% hits;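 active = inhibition above the average of every tested compound plus 3 SD, cut at about 3.8% in these data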;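 note: active compounds raise luminescence by relieving repression of the StAR reporter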
Target sequence (P51843 whole entry, looked up): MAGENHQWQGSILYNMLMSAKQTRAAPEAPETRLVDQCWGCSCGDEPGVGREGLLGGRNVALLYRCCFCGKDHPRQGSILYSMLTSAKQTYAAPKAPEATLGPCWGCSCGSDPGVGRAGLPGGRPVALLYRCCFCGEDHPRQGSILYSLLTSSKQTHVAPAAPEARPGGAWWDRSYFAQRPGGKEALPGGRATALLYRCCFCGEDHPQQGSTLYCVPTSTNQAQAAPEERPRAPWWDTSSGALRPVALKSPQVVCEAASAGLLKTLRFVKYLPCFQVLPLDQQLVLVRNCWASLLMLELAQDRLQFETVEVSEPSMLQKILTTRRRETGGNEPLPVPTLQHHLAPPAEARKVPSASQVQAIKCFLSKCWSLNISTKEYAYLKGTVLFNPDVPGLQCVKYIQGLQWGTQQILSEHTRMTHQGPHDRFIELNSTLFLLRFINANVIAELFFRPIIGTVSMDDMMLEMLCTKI
SF1 mutant ctr – counter-screen for DAX1 inhibitors: nonselective inhibitors with SF-1 AF2 mutant. inhibition, % at 6.8 µM. AID 652136. 2,400 compounds, 78% hits. shares compounds with DAX1 inh-2. HEK293 StAR-luciferase, luminescence;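 active = inhibition above the mean of all tested compounds plus 3 SD, cut at about 3% in these data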
Of the large screens only hits and unclear results are named; the others gave an inactive call (follow-up assays come after a bar, where shown). Most compounds without a hit are left out; they make up all but 4.8% or so of the library.

O=C(Nc1ccccn1)c1ccc(Cl)s1	hgDAF12 agonist 12, DAX1 inh-2 5.2 | DAX1 inh confirm 7.0 | SF1 mutant ctr 6.2
CCC(c1nnnn1-c1ccc2c(c1)OCCO2)N1CCN(CC)CC1 (stereo not given)	DAX1 inh-2 5.4 (no result: DAX1 inh-1) | DAX1 inh confirm inactive | SF1 mutant ctr inactive
COc1ccccc1C(=O)Nc1sc2c(c1C#N)CCC2	none (no result: hgDAF12 agonist, Rev-erbA mod, DAX1 inh-2, ssDAF12 agonist, hcDAF12 agonist)
CCn1c(=O)c2cc(C(=O)NCCCOC)sc2c2ccccc21	none
Cc1cc(N2CCNC[C@@H]2C)ccc1N1CCN(Cc2ccccc2)[C@H](C)C1	none (no result: DAX1 inh-1)
CC(=O)Nc1ccc(NC(=O)CN2C(=O)COc3ccc(S(=O)(=O)N4CCOCC4)cc32)cc1	none
COC(=O)[C@@]12CCCCC3=C1N(CCC3)C(=O)[C@H]2CC(=O)NCc1ccc(C)o1	none (no result: DAX1 inh-1)
COC(=O)c1ccc(CSc2ncnc3ccccc23)o1	none
CC(Sc1ccccc1F)C(=O)Nc1ccc2c(c1)OCCO2 (stereo not given)	DAX1 inh-2 4.9, ssDAF12 agonist 0.9 | DAX1 inh confirm 6.5 | SF1 mutant ctr 4.0
O=C(COc1ccc(F)cc1)Nc1nccs1	hgDAF12 agonist 12, DAX1 inh-2 7.5 | DAX1 inh confirm 11 | SF1 mutant ctr 6.3
COC(=O)CC[C@@H](/C=C/C(=O)OC(C)(C)C)Sc1ccc(C(C)(C)C)cc1	none (no result: DAX1 inh-1)
COc1ccc2cc(CCNC(=O)c3ccco3)c(=O)[nH]c2c1	hgDAF12 agonist 11, DAX1 inh-2 6.0 | DAX1 inh confirm 9.4 | SF1 mutant ctr 5.8
CCOc1ccc(-c2cn3ccccc3n2)cc1	DAX1 inh-2 9.9, hcDAF12 agonist 5.8 | DAX1 inh confirm 14 | SF1 mutant ctr 4.4
CCC(=O)Nc1ccc(Br)cn1	none
O=C(Nc1nnc(-c2ccccc2)s1)c1ccccc1F	hgDAF12 agonist 11, DAX1 inh-2 5.5 | DAX1 inh confirm 7.7 | SF1 mutant ctr 5.2
CCCn1c2ccccc2c2cnn(CC(=O)NCCCN3C(C)CCCC3C)c(=O)c21 (stereo not given)	DAX1 inh-2 5.6 | DAX1 inh confirm inactive | SF1 mutant ctr inactive
Cc1nc2ccc(S(=O)(=O)NCC(=O)NCc3cccs3)cc2s1	none (no result: DAX1 inh-1)
CCc1ccc(CNCC(=O)N2CCC3(CC2)OCCO3)s1	none (no result: DAX1 inh-1)
CCN(CC)C(=O)CSc1nc(-c2cccs2)cc(-c2cccs2)c1C#N	none
Cn1c(=O)c2[nH]c(SCC(=O)NCCc3cccc(F)c3)nc2n(C)c1=O	none (no result: DAX1 inh-1)
O=C(O)c1ccc(-n2ncc3c2/C(=C\c2cccc([N+](=O)[O-])c2)CC3)cc1	none
O=C(Nc1ccccc1)Nc1nc2ncccn2c1-c1ccc(C(F)(F)F)cc1	none (no result: DAX1 inh-1)
COc1cccc(/C=C2\CC3(OC(=O)c4cccc(F)c4)CCCN2C3)c1 (stereo not given)	none (no result: DAX1 inh-1)
COc1ccc(CN2C(=O)[C@]3(NCCc4c3[nH]c3ccc(OC)cc43)c3cc(Br)ccc32)cc1	none (no result: DAX1 inh-1)
CC(=O)c1c(C)[nH]c(C(=O)Nc2ccc(C)c(S(=O)(=O)N(C)C)c2)c1C	hgDAF12 agonist 10, DAX1 inh-2 13, ssDAF12 agonist 1.0 | DAX1 inh confirm 15 | SF1 mutant ctr 6.7
O=C(COc1ccc(F)cc1)Nc1ccc2c(c1)OCCO2	DAX1 inh-2 5.0 | DAX1 inh confirm 4.2 | SF1 mutant ctr inactive
Cc1sc(=NC(=O)c2ccco2)n(C)c1-c1ccccc1	DAX1 inh-2 5.5 | DAX1 inh confirm 14 | SF1 mutant ctr 6.3
CC1CCc2nc(NC(=O)c3ccc(N4C(=O)CCC4=O)cc3)sc2C1 (stereo not given)	none
O=C(c1cc(-c2ccccc2)on1)N1CCN(C(=O)c2ccco2)CC1	none
Cc1cccc(NC(=O)/C=C/c2ccc(Cl)cc2)n1	hgDAF12 agonist 12, DAX1 inh-2 4.6 | DAX1 inh confirm 8.7 | SF1 mutant ctr 5.0
COc1ccc(C(=O)Nc2nnc(SCC(=O)NC3CCCC3)s2)c(OC)c1	hgDAF12 agonist 11, DAX1 inh-2 10, ssDAF12 agonist 2.3 | DAX1 inh confirm 8.4 | SF1 mutant ctr inactive
CCN1C(=O)c2cccc3cccc1c23	none
Cc1ccc(Nc2nc(-c3ccc(C)cc3)c(CC(=O)O)s2)cc1	none
Cc1ccc2nc(-c3ccccn3)c(N)n2c1	hgDAF12 agonist 11, DAX1 inh-2 5.4 (no result: DAX1 inh-1) | DAX1 inh confirm 15 | SF1 mutant ctr 6.8
CCc1nnc(NC(=O)c2ccc(OC)cc2OC)s1	hgDAF12 agonist 12, DAX1 inh-2 6.8, hcDAF12 agonist 6.1 | DAX1 inh confirm 13 | SF1 mutant ctr 5.7
CCc1ccc(C(=O)Nc2nc(C)cs2)s1	hgDAF12 agonist 11, DAX1 inh-2 16 | DAX1 inh confirm 9.9 | SF1 mutant ctr 6.1
Cc1ccccc1C(=O)Nc1nnc(SCC(=O)NC2CC2)s1	DAX1 inh-2 7.4 | DAX1 inh confirm 6.1 | SF1 mutant ctr 3.6
O=S1(=O)c2ccc(N3CCC[C@H]3CO)cc2O[C@@H]2CCN1C2	none (no result: DAX1 inh-1)
CC(OC(=O)c1ccc(O)cc1)C(=O)Nc1nc(-c2ccccc2)cs1 (stereo not given)	none
CC(C)(C)OC(=O)N1CCC(C(=O)Nc2ccc3c(c2)CCC3)CC1	hgDAF12 agonist 12, DAX1 inh-2 4.7 | DAX1 inh confirm 4.7 | SF1 mutant ctr inactive
O=C(Nc1cccc(O)c1)c1noc2c1CCc1ccccc1-2	DAX1 inh-2 7.0, hcDAF12 agonist 6.3 | DAX1 inh confirm 16 | SF1 mutant ctr 6.3
COC(=O)[C@]12C[C@H](CC(=O)NCCC(C)C)C(=O)N(Cc3ccc4c(c3)OCO4)C1=C[C@H](COCc1ccccc1)O[C@@H]2C	none (no result: DAX1 inh-1)
CCc1ccccc1NC(=O)COc1ccc2c(c1)OCO2	none
C[C@@H]1CNC(=O)c2c(C(=O)N3CCN(c4ccccc4)CC3)ncn21	none (no result: DAX1 inh-1)
O=C(OCC(=O)N1CCCCC1)c1cc(=O)[nH]c2ccccc12	DAX1 inh-2 4.9 | DAX1 inh confirm inactive | SF1 mutant ctr inactive
O=C(CSc1nnc(NC(=O)c2ccccc2F)s1)NCc1ccc(F)cc1	DAX1 inh-2 6.8 | DAX1 inh confirm 9.2 | SF1 mutant ctr 3.7
Cn1ccc2c(-c3ccc(C(N)=O)cc3)cc3c(c21)C1CCC3O1 (stereo not given)	DAX1 inh-2 4.6 (no result: DAX1 inh-1) | DAX1 inh confirm inactive | SF1 mutant ctr inactive
O=C(C1CCCN1S(=O)(=O)c1cccc([N+](=O)[O-])c1)N1CCN(c2ccccc2)CC1 (stereo not given)	none (no result: DAX1 inh-1)
